Experimental data published in PubChem BioAssay.
Active and inactive are the calls of the source.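 The calls were made as follows, unless noted: active = compound that reduces growth-factor-driven endothelial tube area in a mixed cell culture, no cutoff stated; inactive = the rest.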

How the values were obtained:
[1] = Wnt pathway potentiators raising nuclear beta-catenin – imaging, WNT3A-conditioned medium, mouse C2C12, NPC library, primary screen (AID 1117326; in the data active = nuclear beta-catenin stimulation mostly above about 4.2%, no sharp cut-off; inactive = mostly below about 10%; also: reference of the scale not given here); conditions: stronger effect = higher value
[2] = stimulators of insulin release from INS-1E, primary screen, cell-based, 5 mM glucose, NPC library (AID 1117329;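 active = compound raises insulin release from rat beta cells at 5 mM glucose, no numeric limit stated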; also: reference of the scale not given here); conditions: rat INS-1E insulin secretion, at 10 µM, stronger effect = higher value
[3] = growth inhibition of GSK3B-pretreated HCT116 cells – cell-based, CellTiter-Glo, 0.2 to 20 µM (AID 1117336;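 active = compounds lowering colon cancer cell viability after pretreatment blocking the GSK3B kinase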); conditions: HCT116 viability after GSK3B inhibitor, at 20 µM, stronger effect = higher value
[4] = inhibition of endothelial tube formation, primary screen, imaging, VEGF stimulated, CD31 staining, tube area, NPC library (AID 1117340); conditions: VEGF-stimulated ADSC/ECFC co-culture, at 10 µM, stronger effect = higher value
[5] = GLP1 release stimulators, primary, NCI-H716, NPC library (AID 1117341;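 active = compound raises GLP1 secretion from the human gut endocrine cells, with no numeric limit stated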; also: reference of the scale not given here); conditions: NCI-H716 cells, at 10 µM, stronger effect = higher value
[6] = HCT116 colon cancer cell growth inhibition, primary screen, CellTiter-Glo luminescence, NPC library (AID 1117342;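 active = compounds that lower survival of HCT116 colon cancer cells in the luminescence readout, no numeric limit stated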); conditions: at 20 µM (top of the series)
[7] = reduced SW480 viability measured with CellTiter-Glo, NPC library, primary (AID 1117343;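 active = compounds that lower viability of the colon cancer cells in the luminescence readout, with no numeric limit stated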); conditions: CellTiter-Glo luminescence; at 20 µM (top of the series)
[8] = NPC library primary testing for decreased DLD-1 cell viability via CellTiter-Glo (AID 1117346;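 active = compounds that lower survival of DLD-1 colon cancer cells in the luminescence readout, no cutoff given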); conditions: DLD-1 viability, CellTiter-Glo luminescence; at 20 µM (top of the series)

COC(=O)c1cc(S(C)(=O)=O)ccc1OC
inactive: nuclear beta-catenin stimulation ([1]; at 10 µM) 1% | insulin secretion stimulation [2] 2% | viability decrease [3] -2.3% | tube area decrease [4] -4.1% | GLP1 secretion stimulation [5] -1.3% | inhibition of viability [6] 6.4% | viability decrease (inhibition) [7] -3.4% | viability decrease (inhibition) [8] -1.9%
3.6%: nuclear beta-catenin stimulation ([1]; stimulation, at 2 µM)

Nc1c(N=Nc2ccc(-c3ccc(N=Nc4cc(S(=O)(=O)O)c5ccccc5c4N)cc3)cc2)cc(S(=O)(=O)O)c2ccccc12
0.3%: nuclear beta-catenin stimulation ([1]; stimulation, at 2 µM)
inactive: nuclear beta-catenin stimulation ([1]; at 10 µM) -3.3% | insulin secretion stimulation [2] 2% | viability decrease [3] -26.6% | tube area decrease [4] 16.8% | GLP1 secretion stimulation [5] -1.7% | inhibition of viability [6] -132% | viability decrease (inhibition) [7] -0.2% | viability decrease (inhibition) [8] -66.6%

O=C(O)CCC(=O)C(=O)O
inactive: nuclear beta-catenin stimulation ([1]; at 10 µM) -1.7% | insulin secretion stimulation [2] -2.2% | viability decrease [3] 0.1% | tube area decrease [4] -17.8% | GLP1 secretion stimulation [5] -1.6% | inhibition of viability [6] -1.4% | viability decrease (inhibition) [7] 2.9% | viability decrease (inhibition) [8] -7.5%
-0.1%: nuclear beta-catenin stimulation ([1]; stimulation, at 2 µM)

CCN(CC)CCOC(=O)C1(c2ccccc2)CCCC1
-0.5%: nuclear beta-catenin stimulation ([1]; stimulation, at 2 µM)
inactive: nuclear beta-catenin stimulation ([1]; at 10 µM) -1.2% | insulin secretion stimulation [2] 9.3% | viability decrease [3] -14.1% | tube area decrease [4] 22.6% | GLP1 secretion stimulation [5] -2.7% | inhibition of viability [6] 4% | viability decrease (inhibition) [7] -1.9% | viability decrease (inhibition) [8] -2.6%

CN(C)[C@@H]1C(=O)C(C(=O)NCN2CCCC2)=C(O)[C@@]2(O)C(=O)C3=C(O)c4c(O)cccc4[C@@](C)(O)C3C[C@@H]12 (stereo not given in full)
active: GLP1 secretion stimulation [5] 25.3%
inactive: nuclear beta-catenin stimulation ([1]; at 10 µM) 3.5% | insulin secretion stimulation [2] 2.3% | viability decrease [3] -20.7% | tube area decrease [4] -7.9% | inhibition of viability [6] 3.4% | viability decrease (inhibition) [7] -73.8% | viability decrease (inhibition) [8] 2.6%
3.1%: nuclear beta-catenin stimulation ([1]; stimulation, at 2 µM)

CCCCCCn1c(=O)c2c(ncn2C)n(C)c1=O
inactive: nuclear beta-catenin stimulation ([1]; at 10 µM) -0.5% | insulin secretion stimulation [2] 1.5% | viability decrease [3] 1.6% | tube area decrease [4] 10.5% | GLP1 secretion stimulation [5] 1.6% | inhibition of viability [6] 6.2% | viability decrease (inhibition) [7] 15% | viability decrease (inhibition) [8] -3.4%
-2%: nuclear beta-catenin stimulation ([1]; stimulation, at 2 µM)

Cc1ccc2c(n1)Oc1ccc(C(C)C(=O)OCC(=O)N(C)C)cc1C2 (stereo not given)
inactive: nuclear beta-catenin stimulation ([1]; at 10 µM) 0.6% | insulin secretion stimulation [2] 1.8% | viability decrease [3] 28.6% | tube area decrease [4] -10% | GLP1 secretion stimulation [5] 3.6% | inhibition of viability [6] 20.4% | viability decrease (inhibition) [7] -3.8% | viability decrease (inhibition) [8] -1.1%
-2.8%: nuclear beta-catenin stimulation ([1]; stimulation, at 2 µM)

CCN(CC)CCSC(=O)C(c1ccccc1)c1ccccc1
inactive: nuclear beta-catenin stimulation ([1]; at 10 µM) 7.2% | insulin secretion stimulation [2] 15.8% | viability decrease [3] 6.7% | tube area decrease [4] 3.2% | GLP1 secretion stimulation [5] 9.6% | inhibition of viability [6] 1% | viability decrease (inhibition) [7] 5.1% | viability decrease (inhibition) [8] 1.5%
2.8%: nuclear beta-catenin stimulation ([1]; stimulation, at 2 µM)

COc1ccc2c(c1)CCCC2=O
-0.1%: nuclear beta-catenin stimulation ([1]; stimulation, at 2 µM)
inactive: nuclear beta-catenin stimulation ([1]; at 10 µM) 1.5% | insulin secretion stimulation [2] 1.3% | viability decrease [3] 5.2% | tube area decrease [4] 13.5% | GLP1 secretion stimulation [5] 0.1% | inhibition of viability [6] 8.5% | viability decrease (inhibition) [7] -3.8% | viability decrease (inhibition) [8] -12%

Oc1ccc(Cl)cc1Sc1cc(Cl)ccc1O
0%: nuclear beta-catenin stimulation ([1]; stimulation, at 2 µM)
active: viability decrease [3] 100% | tube area decrease [4] 101% | GLP1 secretion stimulation [5] 47.3% | inhibition of viability [6] 102% | viability decrease (inhibition) [7] 122% | viability decrease (inhibition) [8] 103%
inactive: nuclear beta-catenin stimulation ([1]; at 10 µM) 4.4% | insulin secretion stimulation [2] 4.5%

OCc1ccc(Cl)cc1Cl
inactive: nuclear beta-catenin stimulation ([1]; at 10 µM) 2.2% | insulin secretion stimulation [2] -2% | viability decrease [3] 1.6% | tube area decrease [4] 13.7% | GLP1 secretion stimulation [5] -5% | inhibition of viability [6] -2.7% | viability decrease (inhibition) [7] 26.9% | viability decrease (inhibition) [8] 13.2%
0.6%: nuclear beta-catenin stimulation ([1]; stimulation, at 2 µM)

CCCc1ccc(OCC(=O)N2CCN(C(=O)COc3ccc(CCC)cc3OC)CC2)c(OC)c1
active: tube area decrease [4] 43.5% | viability decrease (inhibition) [7] 97.2% | viability decrease (inhibition) [8] 101%
inactive: nuclear beta-catenin stimulation ([1]; at 10 µM) 0.8% | insulin secretion stimulation [2] 2.6% | viability decrease [3] -50.5% | GLP1 secretion stimulation [5] 10.9% | inhibition of viability [6] 48.2%
2.5%: nuclear beta-catenin stimulation ([1]; stimulation, at 2 µM)

Cc1ncc(CO)c(C=O)c1O
0.6%: nuclear beta-catenin stimulation ([1]; stimulation, at 2 µM)
inactive: nuclear beta-catenin stimulation ([1]; at 10 µM) -0.2% | insulin secretion stimulation [2] 2.8% | viability decrease [3] -8.9% | tube area decrease [4] -6.1% | GLP1 secretion stimulation [5] -2.6% | inhibition of viability [6] 13.3% | viability decrease (inhibition) [7] 24.3% | viability decrease (inhibition) [8] -1.4%

CNc1c2c(nn1C)CCCC2
0.4%: nuclear beta-catenin stimulation ([1]; stimulation, at 2 µM)
inactive: nuclear beta-catenin stimulation ([1]; at 10 µM) 0.2% | insulin secretion stimulation [2] 0% | viability decrease [3] -3.4% | tube area decrease [4] 16.1% | GLP1 secretion stimulation [5] 0% | inhibition of viability [6] -4.2% | viability decrease (inhibition) [7] -2.2% | viability decrease (inhibition) [8] 0.1%

COC(=O)c1ccc(O)cc1
0.3%: nuclear beta-catenin stimulation ([1]; stimulation, at 2 µM)
inactive: nuclear beta-catenin stimulation ([1]; at 10 µM) 1.3% | insulin secretion stimulation [2] -1.8% | viability decrease [3] -8.75% | tube area decrease [4] 4.5% | GLP1 secretion stimulation [5] 0.6% | inhibition of viability [6] -9.8% | viability decrease (inhibition) [7] 18.8% | viability decrease (inhibition) [8] -6.75%
